Compound activity as filed in PubChem.
TDP1 cell noCPT – qHTS for Inhibitors of human tyrosyl-DNA phosphodiesterase 1 (TDP1): qHTS in cells in absence of CPT; 420,000 tested, 15% active; DT40 Tdp1-/- hTDP1 cells, no CPT, ATP luminescence, 48 h; Potency, µM (series often up to 46.2 µM), for inactives: top-dose activity change, negative = growth inhibition, most hits filed as inhibitors; further: potency means the concentration at half of the fitted maximal effect; on the % scale 0 is the no-effect control and ±100 the full control effect; nearly all actives have a fitted effect of over 55% in size
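Chicken DT40 Tdp1-/- cells complemented with human TDP1, screened without camptothecin (DMSO vehicle only), 400 cells/well. Compounds pin-transferred, cells incubated at 37 °C for at least 48 hr. Growth read as ATP-dependent luminescence (CellTiter-Glo, 30 min at RT).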
S-ASM inh – human S-ASM enzyme inhibition | placental ASM, HMU-PC fluorogenic substrate, 60 min | 340,000 tested, 0.006% active | Potency, µM (highest dose often 57.5 µM), inactives show at the highest dose activity change, negative = inhibition, actives largely listed as inhibitors; further: potency means the concentration at half of the fitted maximal effect
Target sequence (P17405 47-631 limits assumed): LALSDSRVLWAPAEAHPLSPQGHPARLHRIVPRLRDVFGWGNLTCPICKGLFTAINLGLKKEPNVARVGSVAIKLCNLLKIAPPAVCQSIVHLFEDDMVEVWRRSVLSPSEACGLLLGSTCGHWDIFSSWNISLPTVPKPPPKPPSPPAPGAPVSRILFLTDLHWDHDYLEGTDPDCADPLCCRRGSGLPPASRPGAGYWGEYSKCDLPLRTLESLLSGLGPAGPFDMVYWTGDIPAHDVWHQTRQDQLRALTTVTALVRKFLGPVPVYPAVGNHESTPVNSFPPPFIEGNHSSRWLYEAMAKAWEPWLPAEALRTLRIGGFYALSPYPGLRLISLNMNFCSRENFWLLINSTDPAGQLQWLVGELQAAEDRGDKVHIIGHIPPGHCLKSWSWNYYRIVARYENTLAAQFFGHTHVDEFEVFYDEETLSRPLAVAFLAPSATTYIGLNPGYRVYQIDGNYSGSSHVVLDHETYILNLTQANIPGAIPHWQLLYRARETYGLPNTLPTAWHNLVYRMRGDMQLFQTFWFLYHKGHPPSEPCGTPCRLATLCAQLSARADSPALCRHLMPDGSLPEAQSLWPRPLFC
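HMU-PC0 cleavage (9 uM final) by human placental ASM, 60 min at 37 °C following 10 min compound exposure at RT; stopped at pH 10, fluorescence Ex 386/Em 447 nm.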
IL-1B inflam inh – inflammasome signaling inhibition, IL-1 beta readout. AID 743279. THP-1 LPS/ATP IL-1B secretion, AlphaLISA, 16 h; hits give low values. activity change, % at 57.5 µM. 360,000 tested, 4.7% active; in the data active means activity change below about -50%; inconclusive means mostly about -30% to -49%; further: on the % scale 0 is the no-effect control and ±100 the full control effect
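THP-1 cells pretreated 1 hr with compounds (up to 57.5 uM final), then stimulated with LPS (250 ng/mL final) plus ATP (1.25 mM final); secreted IL-1B measured by AlphaLISA after 16 hr, decreased signal indicating inhibition.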
TDP1 cell CPT – growth inhibition of DT40 Tdp1-/-;hTDP1 cells with camptothecin (screen for TDP1 inhibitors); chicken DT40 Tdp1-/-;hTDP1 cells + 20 nM CPT, ATP luminescence, 48 h; Potency, µM (titrated, usually from 46.2 µM), for inactives: at the highest dose activity change, negative = growth inhibition, most hits filed as inhibitors; 420,000 tested, 12% active; AID 686979; further: potency means the concentration at half of the fitted maximal effect; on the % scale 0 is the no-effect control and ±100 the full control effect; nearly all actives have a fitted effect of over 55% in size
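Chicken DT40 Tdp1-/- cells stably complemented with human TDP1 were seeded at 400 cells/well in medium containing 20 nM camptothecin, exposed to pin-transferred compounds, and grown at 37 °C for at least 48 hr. Viability was read as ATP luminescence.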
HepG2 tox – counter-screen for TGF-b inhibitors: cytotoxicity in HepG2 cells. HepG2 CAGA-GFP viability, ATP luminescence, 18 h. Potency, µM (series often up to 46.1 µM), without a hit: at the highest dose activity change, negative = cytotoxicity, usual class: cytotoxic. 410,000 tested, 0.76% active. AID 588856; further: potency means the concentration at half of the fitted maximal effect
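CellTiter-Glo luminescence gave cytotoxicity after 18 hours at 37 degrees C. The cells were HepG2 CAGA-GFP in 1% FBS DMEM, stimulated with 500 pg/mL TGF-beta after compound addition. %Activity was normalised to no-cell wells (complete cell-killing) and DMSO (no toxicity), and curves were fitted and classified.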
TGFb SMAD3 inh – TGF-b pathway inhibition | HepG2 CAGA-GFP TGF-b/SMAD3 reporter, GFP fluorescence, 18 h; TGF-beta stimulated, 500 pg/mL final | Potency, µM (titrated, usually from 46.1 µM), for the others: at the highest dose activity, negative = inhibition, hits mostly inhibitors | 410,000 tested, 1.2% active; further: potency means the concentration at half of the fitted maximal effect; on the % scale 0 is the no-effect control and ±100 the full control effect; nearly all actives have a fitted effect of over 65% in size
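Inhibition of TGF-beta-driven CAGA-GFP reporter expression in HEPG2 cells is measured by cellular GFP fluorescence after 18 h stimulation with 500 pg/mL recombinant TGF-beta in 1% FBS medium at 37 degrees C.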
An asterisk follows results filed as active; i = inactive; ? = inconclusive; nt = no result given; [ ] = another dose, or the depositor's remark. This is a sample that favours compounds with a hit; in the whole collection about 19% have one here. Unless noted, the call rests on the fitted dose curve; in most records, active means well fitted curve in the direction sought with a large enough effect; inconclusive means small, poorly fitted or top-dose-only effect, or another doubt; inactive means no such curve, though single readings can be large; an effect the other way counts as inactive or inconclusive.

SMILES	TDP1 cell noCPT	S-ASM inh	IL-1B inflam inh	TDP1 cell CPT	HepG2 tox	TGFb SMAD3 inh
COc1cccc(NC(=O)C2CCN(C(=O)N3CC(C)Oc4ccccc43)CC2)c1 (stereo unspecified)	?	nt	nt	?	-25%	?
CCOC(=O)c1[nH]c2ccccc2c1NC(=O)c1cc(OC)c(OC)c(OC)c1	?	-1%	0	-13%	-30%	-1%
COC(=O)CCn1cnc2onc(-c3cc(F)cc(F)c3)c2c1=O	-28%	nt	nt	19%	-1%	-28%
Cc1cnc(NC(=O)C2COc3ccccc3O2)s1 (stereo unspecified)	?	3%	5	21µM*	2%	-10%
Cc1nn(Cc2ccc(Cl)cc2)c(C)c1NC(=O)c1ccc([N+](=O)[O-])cc1	?	2%	-74*	1%	2%	-16%
CCOc1ccccc1CNC(=O)c1cc(-c2ccc(Cl)s2)nc2ccccc12	13µM*	nt	nt	-77%	5%	-18%
O=C(O)CN1C(=O)C2(OCCCO2)c2ccccc21	5%	0%	5	2%	-5%	-15%
CS(=O)(=O)N(CC(=O)N1CCCC1)Cc1ccc(F)cc1	11%	3%	9	3%	7%	0%
O=C1NC[C@@H](CCCCN2CCN(CC3CCCCC3)C(=O)C2=O)N(CC2CCCCC2)C1=O	-13%	nt	4	4%	nt	nt
Cc1oc2ccc(O)c(CN3CCCC3)c2c1C(=O)Nc1cccc(Cl)c1C	21µM*	nt	nt	16µM*	-13%	-1%
CC(=O)c1cccc(OCC(=O)Nc2cc(S(=O)(=O)N3CCOCC3)ccc2N2CCCC2)c1	-4%	5%	-2	-12%	-23%	-3%
O=C(CCOc1ccccc1)Nc1ccccc1	7%	2%	23	21%	1%	-19%
CC(=O)c1ccc(OCC(=O)NC2CCCCCC2)cc1	-13%	4%	14	-5%	-2%	?
CC(C)(C)OC(=O)NS(=O)(=O)NCc1ccco1	nt	nt	nt	nt	7%	-26%
CCOC(=O)c1[nH]c(C)c(C(=O)OC)c1C	8%	-3%	nt	3%	36%	23%
O=C(CC1C(=O)CCCC1=O)c1ccccc1	?	-2%	-204*	13µM*	-24%	?
COc1ccc(NC(=O)C(NC(=O)Cc2cccs2)c2ccc(OC)cc2)cc1 (stereo unspecified)	2%	nt	nt	-8%	-8%	0%
Cc1cc2ccccc2n1CCNC(=O)c1ccccc1F	16µM*	nt	nt	?	-27%	0%
Cc1ccccc1OCCCn1c(CO)nc2ccccc21	18µM*	1%	3	?	21%	-16%
O=C(NCCCn1ccnc1)c1ccc(Br)o1	12%	0%	-13	8%	0%	8%
Cc1nn(-c2ccccc2)c(C)c1/C=N/NC(=O)c1cc(-c2ccc(Br)s2)[nH]n1	4.6µM*	?	44	2.9µM*	5%	2%
CCCC(=O)N1CCC1(C)C(=O)Nc1scc(C)c1C#N (stereo unspecified)	15µM*	nt	7	21µM*	-13%	-6%
Cn1cccc1C(=O)N1CCC2(CCCN(c3cccc(-c4ccccc4)c3)C2)CC1	13µM*	nt	nt	?	nt	nt
COC(=O)[C@H]1C[C@@H]1[C@H](N)c1ccccc1	-2%	1%	19	0%	7%	13%
Cc1ccc(-n2[nH]c(C)c(C=Nc3ccc(C)cn3)c2=O)cc1	16µM*	-3%	20	9.2µM*	4µM*	-19%
SMILES	TDP1 cell noCPT	S-ASM inh	IL-1B inflam inh	TDP1 cell CPT	HepG2 tox	TGFb SMAD3 inh
O=C(c1nn2c(C(F)(F)F)cc(-c3cccs3)nc2c1Br)N1CCCc2ccccc21	8.2µM*	6%	-14	9.2µM*	-20%	-15%
Cc1ccc(S(=O)(=O)N(C)C[C@@H]2Oc3ncc(C#CCC(C)C)cc3C(=O)N([C@H](C)CO)C[C@H]2C)cc1	16µM*	nt	-10	?	-12%	?
CCc1ccc2c(c1)NC(c1ccc(C)cc1)=NC(c1cccs1)=N2	26µM*	nt	nt	?	-93%	?
CCN(CC)CCNC(=O)c1cc2cc(Br)ccc2s1	?	-3%	?	-27%	3%	12%
CC(=O)Oc1[nH]c(=O)c2cccc3c2c1CCC3	29µM*	nt	-11	?	-2%	12%
Cc1ccc(S(=O)(=O)Nc2cccc3c2O[C@H](CN(C)C(=O)Nc2ccc(C(F)(F)F)cc2)[C@@H](C)CN([C@H](C)CO)C3=O)cc1	?	-18%	-11	16µM*	-7%	?
COC(=O)c1sc(NC(=O)c2oc3ccccc3c2C)nc1C	3.7µM*	-3%	23	?	-6%	-7%
C[C@H](NC(N)=O)C(=O)Nc1ccc(N2CCOCC2)c(S(=O)(=O)Nc2ccc(Cl)cc2)c1	?	-3%	-1	21µM*	3%	1%
CCOc1ccc(CC(=O)NCCc2csc(-c3ccc(Cl)cc3)n2)cc1	16µM*	nt	nt	?	4%	?
CCOc1ccc(-n2c(-c3ccc(Br)cc3)c[n+]3c2CCCCC3)cc1	0.37µM*	-2%	-79*	4.6µM*	5%	-20%
CCc1nc2ccc(C(=O)N(C)CCCN(C)C)cn2c1N(CC)CCOC	8%	nt	6	18%	5%	25%
S=c1[nH]nc(C2CCCCC2)n1/N=C/c1ccncc1	?	5%	-15	?	-17%	-1%
